This passage reports inhibition results from PubChem BioAssay AID652154 (Broad Institute, 2013).

Several values for one entry are separate records, joined by “and”; a condition that tells them apart may be missing. Equal values may be shown once. The whole screen tested about 360,000 compounds, of which about 4,200 (1.2%) were called active.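 The calls were made as follows: active = mean replicate inhibition at least 60% with every replicate also reaching 60%; inconclusive = only one of the two criteria is met; inactive = mean below 60% and not all replicates reaching 60%.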 The entries come from a sample that favours actives as a whole.

The assay is described as follows: inhibitors of PAX8-driven TPO luciferase reporter, primary screen, RMG-I cells, single concentration (AID 652154).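 Also: luciferase light reporting Pax8 driven TPO promoter activity; plate controls were median of neutral control wells for no effect and mitoxantrone controls for full effect.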 Particulars: SteadyGlo, 24 h, at 12.6 µM, active compounds read high.
For the molecule `COc1ccc(S(=O)(=O)Nc2ccc3c(c2)C(=O)N([C@@H](C)CO)C[C@@H](C)[C@H](CN(C)Cc2ccc(C(F)(F)F)cc2)OCCCC[C@@H](C)O3)cc1`, the inhibition (usually the change of the read-out against control, counted positive when it falls) was 27.5% (inactive).

Regarding `COc1ccc(NC(=O)N(C)C[C@H]2Oc3ccc(NC(=O)Cc4cn(C)c5ccccc45)cc3CC(=O)N([C@@H](C)CO)C[C@H]2C)cc1`, the inhibition is 16.5% (inactive).

Consider `CC1=C(C(=O)OC2CCCCC2)C(c2cccnc2)n2ncnc2N1` (stereo unspecified), for which the inhibition was 143% (active).

As for `CCN(CC)CCN(C(=O)c1ccc2c(c1)CCCC2)c1nc2c(OC)cccc2s1`, the inhibition was 14.3% (inactive).

Regarding `C[C@@H]1CCCCO[C@H](CN(C)S(=O)(=O)c2ccccc2)[C@@H](C)CN([C@@H](C)CO)C(=O)c2cc(NS(=O)(=O)c3ccccc3)ccc2O1`, the inhibition was 0.573% (inactive).

Consider `Cn1c(=O)n(C)c2cc(C(=O)Nc3ccc(Br)cc3)ccc21`, for which the inhibition was -6.12% (inactive).

For the molecule `COc1ccc(N2CCN(S(=O)(=O)c3ccc4c(c3)N(C(C)=O)CCO4)CC2)cc1`, the inhibition is 3.96% (inactive).

As for `CN(C(=O)CCN1C(=O)/C(=C/c2ccccc2F)SC1=S)C1CCS(=O)(=O)C1` (stereo unspecified), the inhibition was 74.1% (active).

Regarding `C[C@H]1CN([C@@H](C)CO)C(=O)Cc2cc(NC(=O)Nc3ccc(F)cc3)ccc2O[C@H]1CN(C)C(=O)Nc1ccc(C(F)(F)F)cc1`, the inhibition is 59.7% (inactive).

Consider `O=C(Cn1cnc2ccccc2c1=O)NNC(=O)c1ccccc1F`, for which the inhibition is 0.953% (inactive).

With `C[C@@H]1CCCCO[C@H](CN(C)C(=O)NC2CCCCC2)[C@H](C)CN([C@@H](C)CO)C(=O)c2cc(NC(=O)Nc3ccc(F)cc3)ccc2O1`, the inhibition is 52.5% (inactive).

As to `Cc1onc(NC(=O)c2ccc([N+](=O)[O-])o2)c1Br`, the inhibition is 12.3% (inactive).

Consider `COc1ccc(CN(C)C[C@@H]2OCCCC[C@@H](C)Oc3ccc(NC(=O)Nc4ccc(OC)cc4)cc3C(=O)N([C@@H](C)CO)C[C@@H]2C)cc1`, for which the inhibition was -12.3% (inactive).

For `O=C(CN1CCOCC1)N1CCCCN2[C@@H](CO)[C@H](c3ccc(/C=C/c4ccccc4)cc3)[C@@H]2C1`, the inhibition is -11.5% (inactive).

On to `CC(=O)N1[C@H](CNC(=O)CN(C)C)[C@H](c2ccc(C3=CCCC3)cc2)[C@@H]1CO`, for which the inhibition is 10.8% (inactive).

With `O=C(CCOc1ccccc1)NCc1ccccc1`, the inhibition is -18.5% (inactive).

Regarding `CO[C@@H]1CC[C@H]2CCOc3c(C#N)cccc3C(=O)N(C)C[C@@H](OC)[C@H](C)C(=O)N(C)C[C@@H]1O2`, the inhibition was -5.56% (inactive).

Regarding `COc1ccc(CNC(=O)COC(=O)C(CCSC)N2C(=O)c3ccccc3C2=O)cc1` (stereo unspecified), the inhibition was -2% (inactive).

For `CC(C)NC(=O)N(C)C[C@H]1OCCCC[C@H](C)Oc2ccc(NS(=O)(=O)c3cccs3)cc2C(=O)N([C@H](C)CO)C[C@@H]1C`, the inhibition is -10.4% (inactive).

For `Cn1c(CCN2CCCC2)nc2cc(NS(=O)(=O)c3ccccc3)ccc21`, the inhibition is 119% (active).

With `O=C(CCl)Nc1cccc(CP(=O)(c2ccccc2)c2ccccc2)c1`, the inhibition was 18.2% (inactive).

Turning to `Cc1cccc(-c2ccc(C3[C@@H]4CN(C(=O)Nc5ccc(C(F)(F)F)cc5)C[C@H]3N4)cc2)c1` (stereo partly specified), the inhibition was 116% (active) and 119% (active).

On to `COCC(=O)Nc1ccc2c(c1)C(=O)N(C)C[C@H](OC)[C@@H](C)CN(CC1CC1)[C@@H](C)CO2`, for which the inhibition is -3.11% (inactive).

Turning to `COc1cccc(/C=N/Nc2cc(C)nc(-c3ccccc3O)n2)c1O`, the inhibition is 90.5% (active).

On to `O=C(C[C@@H]1C=C[C@H](NC(=O)CN2CCOCC2)[C@@H](CO)O1)NC1CCC1`, for which the inhibition was -5.79% (inactive).

Turning to `COc1ccccc1S(=O)(=O)N(C)C[C@H]1Oc2cc(C#CCC3CCCC3)ccc2S(=O)(=O)N([C@@H](C)CO)C[C@H]1C`, the inhibition is 77.3% (active).

For `Cc1cccc(NC(=O)C2CCN(S(=O)(=O)c3cccc4cccnc34)CC2)c1`, the inhibition was 11.9% (inactive).

`Cc1ccc(-c2cnc3c(c2)C(=O)N([C@H](C)CO)C[C@H](C)[C@@H](CN(C)C(=O)c2cccc(F)c2)O3)cc1`: the inhibition is 6.03% (inactive).

With `CCCC#Cc1ccc2c(c1)O[C@H](CN(C)C(=O)CC)[C@@H](C)CN([C@H](C)CO)S2(=O)=O`, the inhibition is -14.1% (inactive).

Turning to `Cc1ccc(S(=O)(=O)Nc2ccc3c(c2)C(=O)N([C@@H](C)CO)C[C@@H](C)[C@H](CN(C)Cc2ccc4c(c2)OCO4)OCCCC[C@@H](C)O3)cc1`, the inhibition was -3.85% (inactive).

As for `O=C(C[C@@H]1C=C[C@@H](NC(=O)c2cccnc2)[C@H](CO)O1)NCc1ccncn1`, the inhibition is 2.15% (inactive).

For the molecule `CC(OC(=O)/C=C/c1ccccc1)C(=O)NC1CCCCC1C` (stereo unspecified), the inhibition was -9.75% (inactive).

On to `O=C(N[C@H]1CC[C@H](CCNS(=O)(=O)c2ccc(F)cc2)O[C@H]1CO)C1CCC1`, for which the inhibition was 5.47% (inactive).

Regarding `O=C(CCS(=O)(=O)c1ccccc1)Nc1nc2c(s1)CCCC2`, the inhibition was 51.3% (inactive).

Consider `CCCC(O)(CCC)C(=O)NN(C(=O)CCl)c1cccc(C)c1`, for which the inhibition is 76.1% (active).

For the molecule `CC(C)NC(=O)N(C)C[C@@H]1OCCCC[C@@H](C)Oc2ccc(NC(=O)Cc3ccccc3)cc2C(=O)N([C@H](C)CO)C[C@H]1C`, the inhibition was 20.4% (inactive).

On to `C[C@H](CO)N1C[C@H](C)[C@@H](CN(C)Cc2ccccn2)Oc2ncc(-c3cccc(F)c3)cc2C1=O`, for which the inhibition was -0.625% (inactive).

Regarding `O=C(C1CCCCC1)N1C[C@@H]2N[C@H](C1)C2c1ccc(-c2cccc(F)c2)cc1` (stereo partly specified), the inhibition is -14.7% (inactive) and -21.2% (inactive).

For `C[C@H](CO)N1C[C@H](C)[C@@H](CN(C)C(=O)Nc2ccc3c(c2)OCO3)OCCCC[C@H](C)Oc2ccc(NC(=O)Nc3ccc4c(c3)OCO4)cc2C1=O`, the inhibition was 12% (inactive).

For the molecule `Cc1ccc(COc2ccc(/C=N/NC(=O)CN3CCCCC3)cc2)cc1`, the inhibition is -222% (inactive).

On to `COc1ccccc1C#Cc1ccc([C@@H]2[C@H](CO)N3CCCCN(C(=O)C4CCCC4)C[C@@H]23)cc1`, for which the inhibition was -8.82% (inactive).

In the case of `C[C@H](CO)N1C[C@H](C)[C@@H](CN(C)Cc2ccc(Cl)c(Cl)c2)Oc2ccc(NC(=O)Nc3ccc(C(F)(F)F)cc3)cc2CC1=O`, the inhibition is 99.1% (active).

`O=C(NCc1nnnn1-c1ccc(Cl)cc1)c1ccc([N+](=O)[O-])o1`: the inhibition was 77.5% (active).

As to `CN1C[C@H](O)COC[C@H]2O[C@H](CC(=O)NC3CCC3)CC[C@@H]21`, the inhibition was -17.3% (inactive).

Turning to `O=S(=O)(NC1CCCCC1N1CCCCC1)c1ccc(Cl)cc1` (stereo unspecified), the inhibition is 7.52% (inactive).

Take `C[C@@H]1CN([C@@H](C)CO)C(=O)c2cc(NS(=O)(=O)c3ccccc3)ccc2O[C@H]1CN(C)CC1CC1`: the inhibition was -3.75% (inactive).

Regarding `O=C(C[C@@H]1CC[C@@H]2[C@H](COC[C@H](O)CN2C(=O)Nc2cccc(Cl)c2)O1)NCCCN1CCOCC1`, the inhibition is -32.8% (inactive).

For the molecule `C[C@@H]1CN([C@@H](C)CO)C(=O)Cc2cc(NC(=O)CCCN(C)C)ccc2O[C@@H]1CN(C)Cc1ccc(-c2ccccc2)cc1`, the inhibition is 10.4% (inactive).

On to `O=C(c1cccc(F)c1)N1CCCCN2[C@H](CO)[C@@H](c3ccc(-c4cncnc4)cc3)[C@H]2C1`, for which the inhibition was -27.3% (inactive).

On to `COc1cccc(S(=O)(=O)N[C@@H]2CC[C@H](CCNC(=O)Cc3ccncc3)O[C@@H]2CO)c1`, for which the inhibition was -23.7% (inactive).

As to `CC(=O)N[C@@H]1CC[C@@H](CCNC(=O)C2CC2)O[C@H]1CO`, the inhibition is 11.9% (inactive).

Consider `Cc1ccc(C)c(OCC(=O)N2CCN(C(=O)c3ccco3)CC2)c1`, for which the inhibition was 64.3% (active).

For `Cc1ccccc1-c1n[nH]c(=S)n1/N=C/c1ccc(-c2ccccc2Br)o1`, the inhibition was -5.71% (inactive).

As for `C=C(C)Cn1c(N2CCCC2)nc2c1c(=O)[nH]c(=O)n2C`, the inhibition was -3.4% (inactive).

As to `COc1ccc(N(C)C(=O)CCS(=O)(=O)c2cccc3nsnc23)cc1`, the inhibition was 1.7% (inactive).

Consider `CCOc1cc(/C=N/NC(=O)CN2CCCCC2)ccc1O`, for which the inhibition is 3.31% (inactive).

For `O=C(N[C@H]1CC[C@@H](CCn2cc(Cc3ccccc3)nn2)O[C@H]1CO)c1cnccn1`, the inhibition was -16.7% (inactive).

In the case of `C[C@@H]1CN([C@@H](C)CO)C(=O)Cc2cc(NC(=O)CCN3CCOCC3)ccc2O[C@@H]1CN(C)CC1CC1`, the inhibition is -46.4% (inactive).

As for `CN(C)CCN1CCN(c2cc(-c3cccc(Cl)c3)nc3ccnn23)CC1`, the inhibition is -3.43% (inactive).

Regarding `COc1ccc(S(=O)(=O)Nc2ccc3c(c2)C(=O)N([C@@H](C)CO)C[C@@H](C)[C@H](CN(C)C(=O)CCC(F)(F)F)OCCCC[C@H](C)O3)cc1`, the inhibition was 6.54% (inactive).

For the molecule `CO[C@@H]1CN(C)C(=O)c2cc(NC(=O)c3cnccn3)ccc2OC[C@@H](C)N(CC2CC2)C[C@H]1C`, the inhibition was 6.97% (inactive).

On to `O=C(c1cccnc1)N1CC2(C1)[C@@H](c1ccccc1)[C@H](CO)N2C(=O)C1CCC1`, for which the inhibition is -5.13% (inactive).

Turning to `C[C@@H]1CN([C@@H](C)CO)C(=O)c2cc(NC(=O)Nc3cccc4ccccc34)ccc2O[C@@H](C)CCCCO[C@H]1CN(C)Cc1ccccc1`, the inhibition is -1.82% (inactive).

For `COc1ccc2nc3n(c(=O)c2c1)-c1ccc(Cl)cc1C(=O)NC3Cc1ccccc1` (stereo unspecified), the inhibition is 82.6% (active).

Take `C[C@H](CO)N1C[C@H](C)[C@H](CN(C)Cc2cccc(F)c2)Oc2ncc(C#CCN(C)C)cc2C1=O`: the inhibition was 10.3% (inactive).

For the molecule `Cc1ccc(S(=O)(=O)Nc2ccc3c(c2)C(=O)N([C@H](C)CO)C[C@H](C)[C@H](CN(C)S(=O)(=O)c2ccc(F)cc2)OCCCC[C@@H](C)O3)cc1`, the inhibition is -6.17% (inactive).
